# Measurements from PubChem BioAssay (NCI).
# Where “and” joins values, the source holds several entries; their conditions need not be identical. Equal entries are not always repeated. The panel holds about 83,000 compounds, 20% with a hit somewhere; the sample as a whole holds those more often.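 A percent growth of 40 corresponds to 60% growth inhibition; 0 means no net growth; -100 means all cells died. Active threshold: below 10.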 Calls of active or inactive are those of the source. Where a SMILES comes first, the peptide text is derived from it. [ ]: non-standard residue; d: D form. ξ: configuration not given here. ξV = CC(C)C(N)C(=O)O
# Tests used:
# Experiment in all cases: NCI-60 one-dose screen, 48 h (100 = growth as untreated, 0 = no growth, -100 = all killed)
# RPMI-8226 leukemia = conditions: 10 µM
# OVCAR-8 ovarian = conditions: 10 µM
# OVCAR-5 ovarian = conditions: 10 µM
# OVCAR-4 ovarian = conditions: 10 µM
# SK-OV-3 ovarian = conditions: 10 µM
# IGROV1 ovarian = conditions: 10 µM
# OVCAR-3 ovarian = conditions: 10 µM
# HS 578T breast = conditions: 10 µM
# NCI/ADR-RES ovarian = conditions: 10 µM
# SR leukemia = conditions: 10 µM unless noted
SMILES,growth (RPMI-8226 leukemia),growth (OVCAR-8 ovarian),growth (OVCAR-5 ovarian),growth (OVCAR-4 ovarian),growth (SK-OV-3 ovarian),growth (IGROV1 ovarian),growth (OVCAR-3 ovarian),growth (HS 578T breast),growth (NCI/ADR-RES ovarian),growth (SR leukemia)
CCN1/C(=C/C=C/C=C/c2sc3ccccc3[n+]2CC)Sc2ccccc21,-21.4% (active),-65.6% (active),7.61% (active),-42% (active),-73.1% (active),-62.9% (active),-64.1% (active),26.2% (inactive),55.9% (inactive),
CCCCCC(C)c1ccc(O)c(C)c1 (centres undefined),,102% (inactive),102% (inactive),95.5% (inactive),106% (inactive),117% (inactive),105% (inactive),105% (inactive),102% (inactive),94.3% (inactive)
NNc1c2ccccc2nc2ccccc12,34.7% (inactive),57.2% (inactive),102% (inactive),34.4% (inactive),63.5% (inactive),55% (inactive),51.4% (inactive),,57.3% (inactive),21.1% (inactive)
C[n+]1c2cc(N)ccc2cc2ccc(N)cc21,,,-5.86% (active) and 16.3% (inactive) and -3.49% (active),,3.68% (active) [middle of 4 runs],16.7% (inactive) and 36.3% (inactive) and 12.2% (inactive),,,18.2% (inactive) [middle of 4 runs],5.82% (active) and 0.679% (active) and -0.456% (active)
CO[C@H](C(=O)[C@@H](O)[C@@H](C)O)[C@@H]1Cc2cc3cc(OC4CC(OC5CC(O)C(O)C(C)O5)C(O)C(C)O4)c(C)c(O)c3c(O)c2C(=O)[C@H]1OC1CC(OC2CC(OC3CC(C)(O)C(O)C(C)O3)C(O)C(C)O2)C(O)C(C)O1 (some centres undefined),-14.5% (active),,-54.9% (active),8.23% (active),35.3% (inactive),-21% (active),3.02% (active),,44.4% (inactive),10.5% (inactive)
COc1ccc(CC(=O)c2ccc(O)cc2O)cc1,,92.8% (inactive),105% (inactive),99.2% (inactive),163% (inactive),122% (inactive),130% (inactive),108% (inactive),105% (inactive),
CN1CCN(CCCN2c3ccccc3Sc3ccc(C(F)(F)F)cc32)CC1,-7.1% (active),78.2% (inactive),,71.2% (inactive),92.4% (inactive),40.7% (inactive),92% (inactive),60.4% (inactive),70.8% (inactive),14.2% (inactive)
COC1OCC(O)C(O)C1O (centres undefined),109% (inactive),104% (inactive),110% (inactive),101% (inactive),111% (inactive),,106% (inactive),98.9% (inactive),110% (inactive),
CCCCCCCCCCCCSC(=NC)NC,-6.03% (active) and 23.3% (inactive),62.1% (inactive) and 82% (inactive),57.5% (inactive) and 84.1% (inactive),31.3% (inactive) and 71.2% (inactive),51% (inactive) and 79.1% (inactive),20.3% (inactive) and 66.7% (inactive),36.8% (inactive) and 71.7% (inactive),81.4% (inactive) and 93.2% (inactive),47.4% (inactive) and 69.1% (inactive),-4.45% (active) and -23.7% (active)
Cc1nc(N=C(N)N)nc2ccc3ccccc3c12,34.9% (inactive),-6.19% (active),26.8% (inactive),-3.65% (active),-5.35% (active),7.89% (active),-32.7% (active),3.6% (active),67.6% (inactive),
CS(=O)(=O)OC1CC(n2ccc(=O)[nH]c2=O)OC1COC(c1ccccc1)(c1ccccc1)c1ccccc1 (centres undefined),101% (inactive),104% (inactive),98% (inactive),106% (inactive),106% (inactive),92% (inactive),100% (inactive),112% (inactive),113% (inactive),78% (inactive)
O=C(O)COc1ccc(OCC(=O)O)cc1,-15.6% (active),13% (inactive),11% (inactive),21.4% (inactive),11.4% (inactive),27.4% (inactive),16.7% (inactive),20.9% (inactive),83.3% (inactive),10.3% (inactive)
CCN(CC)c1ccc(NC(C(=O)c2ccccc2)c2ccccc2)cc1 (centres undefined),8.53% (active),9.32% (active),60.9% (inactive),65.2% (inactive),109% (inactive),59.4% (inactive),-4.87% (active),46.1% (inactive),25.4% (inactive),14.3% (inactive)
CC(C)C(NC(=O)CN)C(=O)O (centres undefined) (H-Gly-[ξV]-OH),109% (inactive) and 107% (inactive),101% (inactive) and 110% (inactive),103% (inactive) and 99.9% (inactive),105% (inactive) and 102% (inactive),106% (inactive) and 101% (inactive),109% (inactive) and 108% (inactive),112% (inactive),111% (inactive) and 91.9% (inactive),105% (inactive) and 111% (inactive),57% (inactive)
